Source: PubChem BioAssay
CD40 NFkB inh: CD40 pathway inhibition in BL2 cells; BL2 NF-kB luciferase reporter, CD40L-induced, 4 h; inhibition, % at 10 µM; 0.94% of 83,000 active;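 active = mean inhibition of at least 50% with a set share of replicates also reaching that level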;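 also: 0% = neutral control wells and 100% = IKK inhibitor VII at 50 µM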
* marks the source's active call; other numbers are inactive results; [ ] = remark or other dose. The entries come from a sample that favours hits as a whole.

SMILES	CD40 NFkB inh
C[C@H]1CN([C@@H](C)CO)C(=O)c2c(c3ccccc3n2C)-c2ccccc2CO[C@@H]1CN(C)C(=O)Oc1ccccc1	17
CC(=O)OC1C(=O)OCC23CCC4(C)OC4C2OC2CC(OC(=O)C=CC=CC(=O)OCCC1C)C3(C)C21CO1 (stereo unspecified)	68*
CCCCC1C(=O)NC(=S)N(C)C1=O (stereo unspecified)	33*
O=C(Nc1cccc(Cl)c1)OC1CN2CCC1CC2 (stereo unspecified)	-51
CC(C)NC(=O)N1C[C@@H]2N[C@H](C1)C2c1ccccc1 (stereo partly specified)	-3
O=C1CNC[C@H]2[C@@H](c3ccc(Br)cc3)[C@H](CO)N12	-3[25 µM]
O=C1CNC[C@H]2[C@H](c3ccc(Br)cc3)[C@@H](CO)N12	-6[25 µM]
COC(=O)[C@@H]1[C@@H](CO)[C@@H]2Cn3c(cccc3=O)[C@@H]2N1CC1CC1	4[25 µM]
O=C(Cc1ccncc1)N1CCCCN2[C@@H](CO)[C@@H](c3ccc(C#Cc4ccccc4F)cc3)[C@@H]2C1	-9[25 µM]
CC(C)NC(=O)N1CC2C(c3ccccc3)C(C1)N2C (stereo unspecified)	0
C[C@@H]1O[C@@H](O[C@H]2C[C@@H](O)[C@]3(CO)[C@H]4[C@H](O)C[C@]5(C)[C@@H](C6COC(=O)C6)CC[C@]5(O)[C@@H]4CC[C@]3(O)C2)[C@H](O)[C@H](O)[C@H]1O (stereo partly specified)	67*
O=C(Cc1cccnc1)N1CCCCN2[C@H](CO)[C@@H](c3ccc(C#CC4(O)CCCC4)cc3)[C@@H]2C1	-2[25 µM]
O=C(Cc1ccccc1)N1CC2(C1)[C@H](c1ccccc1)[C@H](CO)N2Cc1cccc(Cl)c1	18[25 µM]
CCCN1[C@@H]2Cn3c(ccc(-c4cccc(OC)c4)c3=O)[C@H]1[C@@H](C(=O)OC)[C@@H]2CO	-1[25 µM]
Cc1cccc(S(=O)(=O)N2[C@@H]3Cn4c(ccc(-c5ccc(F)cc5)c4=O)[C@H]2[C@@H](C(=O)O)[C@@H]3CO)c1	-7[25 µM]
FC(F)(F)CN1C[C@@H]2C(c3ccc(Br)cc3)[C@H](C1)N2CC1CC1 (stereo partly specified)	-4
COC(=O)[C@H]1[C@H](CO)[C@H]2Cn3c(ccc(-c4cccc(F)c4)c3=O)[C@@H]1N2Cc1ccncc1	-7[25 µM]
Fc1ccc(CN2CC3NC(C2)C3c2ccc(Br)cc2)cc1 (stereo unspecified)	4
C/C=C/c1ccc(C2[C@@H]3CN(Cc4cccc(F)c4)C[C@H]2N3)cc1 (stereo partly specified)	9
O=C1/C(=C/c2ccccc2)C[C@@]2(O)C3Cc4ccc(O)c5c4[C@@]2(CCN3CC2CC2)[C@H]1O5	85*[25 µM]
C/C=C/c1ccc(C2[C@@H]3CN(Cc4nccs4)C[C@H]2N3)cc1 (stereo partly specified)	-3[25 µM]
CC(C)NC(=O)N1C[C@@H]2C(c3ccccc3)[C@H](C1)N2C (stereo partly specified)	13
C[C@H]1CCCC(=O)CCC/C=C/c2cc(O)cc(O)c2C(=O)O1	43*
O=C(Cc1ccncc1)N1CCCCN2[C@H](C1)[C@H](c1ccc(C#Cc3ccccc3F)cc1)[C@@H]2CO	-6[25 µM]
C/C=C/c1ccc(C2[C@@H]3CN(C(=O)C4CCC4)C[C@H]2N3)cc1 (stereo partly specified)	10
SMILES	CD40 NFkB inh
O=C(O)[C@@H]1[C@@H](CO)[C@@H]2Cn3c(ccc(C4=CCCCC4)c3=O)[C@H]1N2C(=O)Cc1ccccn1	0[25 µM]
COC(=O)[C@@H]1[C@@H](CO)[C@@H]2Cn3c(cccc3=O)[C@H]1N2CCc1ccccc1	3[25 µM]
COc1ccc(OC(=O)N(C)C[C@H]2OCc3ccccc3-c3c(n(C)c4ccccc34)C(=O)N([C@@H](C)CO)C[C@@H]2C)cc1	15
OCC1OC(n2cnc3cc(Cl)c(Cl)cc32)C(O)C1O (stereo unspecified)	47*
CC(=O)N1C[C@@H]2C(c3ccc(Br)cc3)[C@H](C1)N2CC1CC1 (stereo partly specified)	7
CS(=O)(=O)N1C[C@@H]2N[C@H](C1)C2c1ccccc1 (stereo partly specified)	-5
COc1ccc(OC(=O)N(C)C[C@@H]2OCc3ccccc3-c3c(n(C)c4ccccc34)C(=O)N([C@@H](C)CO)C[C@H]2C)cc1	38
O=C(Cc1cccnc1)N1CCCCN2[C@H](CO)[C@@H](c3ccc(C#CC4CCCC4)cc3)[C@H]2C1	-6[25 µM]
CCN1CC2(COC(=O)c3ccccc3N3C(=O)CC(C)C3=O)CCC(OC)C34C5CC6C(OC)CC(O)(C5C6OC)C(O)(C(OC)C23)C14 (stereo unspecified)	5[25 µM]
O=C(Cc1ccccn1)N1CCCCN2[C@H](CO)[C@@H](c3ccc(Br)cc3)[C@H]2C1	6[25 µM]
COC(=O)[C@@H]1[C@@H](CO)[C@@H]2Cn3c(ccc(-c4ccccc4F)c3=O)[C@H]1N2Cc1cccnc1	-6[25 µM]
CC1OC(OC2CC(O)C3(CO)C4C(O)CC5(C)C(C6=CC(=O)OC6)CCC5(O)C4CCC3(O)C2)C(O)C(O)C1O (stereo unspecified)	73*[25 µM]
